# Assay results: paper PMC7862700, “An all-to-all approach to the identification of sequence-specific readers for epigenetic DNA modifications on cytosine”
# Assays:
# Test in all cases: DAPPL (digital affinity profiling via proximity ligation, sequencing); 10 mM Tris-HCl pH 7.5, 50 mM NaCl, 1 mM DTT, 4% glycerol, room temperature, 30 min; GST-TFs on glutathione beads, 16-mer random dsDNA library, 0.1% formaldehyde crosslink after washing; high values mean tight binding
# [1] = target: SPI1 (Homo sapiens, UniProt P17947 1-270); conditions: protein: recombinant; tags: N-terminal GST; dsDNA, one strand shown
# Summary of the method: (§1)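 Binding signal is defined as a hexamer's read frequency for one factor over its frequency for the tag-only sample. To obtain reads, GST-fused human transcription factors were expressed in yeast, captured on glutathione beads, barcoded with DNA and pooled with that sample. Pools met 200 nmole of a 16-mer random double-stranded DNA library in Tris/NaCl/DTT/glycerol buffer for 30 min at room temperature before washing, 0.1% formaldehyde crosslinking, proximity ligation (BsaI/T4 ligase, 1 h, 37 °C), PCR and Illumina NextSeq500 sequencing.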
# [2] = target: T1, SPIC (Homo sapiens, UniProt Q8N5J4 1-248); conditions: protein: recombinant; tags: N-terminal GST; dsDNA, one strand shown
# T1 sequence: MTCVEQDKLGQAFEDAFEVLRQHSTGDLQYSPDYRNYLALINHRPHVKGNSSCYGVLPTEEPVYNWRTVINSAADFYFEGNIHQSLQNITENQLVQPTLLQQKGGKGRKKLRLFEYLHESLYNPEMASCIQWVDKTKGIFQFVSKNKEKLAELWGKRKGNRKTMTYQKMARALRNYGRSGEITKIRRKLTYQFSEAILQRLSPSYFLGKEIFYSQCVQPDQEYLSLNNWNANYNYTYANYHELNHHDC
# Summary of the method: as §1
# [3] = target: T2, ETV2 (Homo sapiens, UniProt O00321 1-342); conditions: protein: recombinant; tags: N-terminal GST; dsDNA, one strand shown
# T2 sequence: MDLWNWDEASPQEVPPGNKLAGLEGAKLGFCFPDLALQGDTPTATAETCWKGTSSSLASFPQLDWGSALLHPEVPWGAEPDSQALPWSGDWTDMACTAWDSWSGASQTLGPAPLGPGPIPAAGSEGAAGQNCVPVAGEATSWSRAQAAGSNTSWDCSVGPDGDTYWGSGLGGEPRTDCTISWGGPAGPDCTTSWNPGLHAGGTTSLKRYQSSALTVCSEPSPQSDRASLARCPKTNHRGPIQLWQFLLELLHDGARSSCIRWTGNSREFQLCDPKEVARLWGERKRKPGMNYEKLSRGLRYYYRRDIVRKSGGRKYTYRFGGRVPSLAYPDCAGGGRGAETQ
# Summary of the method: as §1
# [4] = target: HSF1 (Homo sapiens, UniProt Q00613 1-529); conditions: protein: recombinant; tags: N-terminal GST; chain copies: 3; dsDNA, one strand shown
# Summary of the method: as §1
# [5] = target: CRX (Homo sapiens, UniProt O43186 1-299); conditions: protein: recombinant; tags: N-terminal GST; dsDNA, one strand shown
# Summary of the method: as §1
# [6] = target: T3, ELF5 (Homo sapiens, UniProt Q9UKW6-2 1-255); conditions: protein: recombinant; tags: N-terminal GST; dsDNA, one strand shown
# T3 sequence: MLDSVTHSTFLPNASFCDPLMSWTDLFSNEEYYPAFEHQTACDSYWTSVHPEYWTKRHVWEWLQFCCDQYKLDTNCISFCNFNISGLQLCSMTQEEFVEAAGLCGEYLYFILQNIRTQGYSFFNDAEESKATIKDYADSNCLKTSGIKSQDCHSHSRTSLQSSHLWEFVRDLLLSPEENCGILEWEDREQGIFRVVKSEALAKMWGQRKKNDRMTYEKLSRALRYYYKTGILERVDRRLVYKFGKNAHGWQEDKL
# Summary of the method: as §1
# HSF1, sequence (Q00613 whole entry): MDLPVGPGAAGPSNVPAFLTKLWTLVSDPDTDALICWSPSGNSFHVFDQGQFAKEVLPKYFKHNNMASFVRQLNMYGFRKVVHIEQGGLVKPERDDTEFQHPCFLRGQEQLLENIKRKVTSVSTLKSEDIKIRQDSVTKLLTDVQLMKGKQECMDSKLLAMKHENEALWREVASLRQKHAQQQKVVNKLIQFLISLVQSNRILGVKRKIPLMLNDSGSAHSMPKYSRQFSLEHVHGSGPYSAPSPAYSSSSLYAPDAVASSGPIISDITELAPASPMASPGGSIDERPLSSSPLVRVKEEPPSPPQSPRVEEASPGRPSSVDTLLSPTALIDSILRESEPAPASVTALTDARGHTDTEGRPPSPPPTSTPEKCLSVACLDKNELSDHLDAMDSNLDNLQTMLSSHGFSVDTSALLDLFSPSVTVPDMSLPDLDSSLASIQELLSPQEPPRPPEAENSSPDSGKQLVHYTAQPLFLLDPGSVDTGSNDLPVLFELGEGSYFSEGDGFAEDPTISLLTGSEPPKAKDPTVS
# CRX, sequence (O43186 whole entry): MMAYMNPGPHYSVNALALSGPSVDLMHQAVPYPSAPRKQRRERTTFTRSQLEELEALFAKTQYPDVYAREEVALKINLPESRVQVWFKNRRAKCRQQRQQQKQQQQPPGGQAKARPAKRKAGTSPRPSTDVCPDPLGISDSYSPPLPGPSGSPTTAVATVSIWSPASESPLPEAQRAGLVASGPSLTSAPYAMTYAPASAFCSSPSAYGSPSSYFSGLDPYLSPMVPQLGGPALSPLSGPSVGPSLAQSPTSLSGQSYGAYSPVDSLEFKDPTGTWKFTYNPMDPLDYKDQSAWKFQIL
sequence,measurement,setting,value
TGCAGC,binding signal,[1],"1.02 fold enrichment (6-mer frequency, TF over GST control)"
same,binding signal,[2],"1.22 fold enrichment (6-mer frequency, TF over GST control)"
same,binding signal,[3],"1.12 fold enrichment (6-mer frequency, TF over GST control)"
CAATGT,binding signal,[2],"1.13 fold enrichment (6-mer frequency, TF over GST control)"
GCCCCG,binding signal,[1],"1.08 fold enrichment (6-mer frequency, TF over GST control)"
same,binding signal,[2],"1.13 fold enrichment (6-mer frequency, TF over GST control)"
same,binding signal,[3],"1.06 fold enrichment (6-mer frequency, TF over GST control)"
CATAAG,binding signal,[4],"1.13 fold enrichment (6-mer frequency, TF over GST control)"
same,binding signal,[5],"1.42 fold enrichment (6-mer frequency, TF over GST control)"
ACACGG,binding signal,[2],"1.06 fold enrichment (6-mer frequency, TF over GST control)"
same,binding signal,[6],"1.15 fold enrichment (6-mer frequency, TF over GST control)"
GTCTAT,binding signal,[1],"1.03 fold enrichment (6-mer frequency, TF over GST control)"
same,binding signal,[2],"1.18 fold enrichment (6-mer frequency, TF over GST control)"
same,binding signal,[3],"1 fold enrichment (6-mer frequency, TF over GST control)"
same,binding signal,[6],"1.08 fold enrichment (6-mer frequency, TF over GST control)"
ACGCTC,binding signal,[2],"1 fold enrichment (6-mer frequency, TF over GST control)"
same,binding signal,[3],"1.02 fold enrichment (6-mer frequency, TF over GST control)"
GAAGCC,binding signal,[2],"1 fold enrichment (6-mer frequency, TF over GST control)"
same,binding signal,[3],"1.04 fold enrichment (6-mer frequency, TF over GST control)"
same,binding signal,[6],"1.07 fold enrichment (6-mer frequency, TF over GST control)"
CAGCCC,binding signal,[1],"1.03 fold enrichment (6-mer frequency, TF over GST control)"
same,binding signal,[2],"1.13 fold enrichment (6-mer frequency, TF over GST control)"
same,binding signal,[3],"1.27 fold enrichment (6-mer frequency, TF over GST control)"
same,binding signal,[6],"1.01 fold enrichment (6-mer frequency, TF over GST control)"
ACTCAG,binding signal,[2],"1.11 fold enrichment (6-mer frequency, TF over GST control)"
same,binding signal,[3],"1.09 fold enrichment (6-mer frequency, TF over GST control)"
AGTGCA,binding signal,[1],"1.47 fold enrichment (6-mer frequency, TF over GST control)"
same,binding signal,[2],"1.21 fold enrichment (6-mer frequency, TF over GST control)"
same,binding signal,[3],"1.04 fold enrichment (6-mer frequency, TF over GST control)"
same,binding signal,[6],"1.1 fold enrichment (6-mer frequency, TF over GST control)"
GTTACC,binding signal,[1],"1.12 fold enrichment (6-mer frequency, TF over GST control)"
same,binding signal,[2],"1.03 fold enrichment (6-mer frequency, TF over GST control)"
same,binding signal,[6],"1.11 fold enrichment (6-mer frequency, TF over GST control)"
CGGCTG,binding signal,[2],"1.12 fold enrichment (6-mer frequency, TF over GST control)"
GGGAAA,binding signal,[1],"1.05 fold enrichment (6-mer frequency, TF over GST control)"
same,binding signal,[4],"1.15 fold enrichment (6-mer frequency, TF over GST control)"
same,binding signal,[6],"1.42 fold enrichment (6-mer frequency, TF over GST control)"
GAACTG,binding signal,[1],"1.2 fold enrichment (6-mer frequency, TF over GST control)"
same,binding signal,[2],"1.26 fold enrichment (6-mer frequency, TF over GST control)"
same,binding signal,[3],"1.02 fold enrichment (6-mer frequency, TF over GST control)"
same,binding signal,[6],"1.01 fold enrichment (6-mer frequency, TF over GST control)"
GCTAGA,binding signal,[4],"1.96 fold enrichment (6-mer frequency, TF over GST control)"
same,binding signal,[5],"1.15 fold enrichment (6-mer frequency, TF over GST control)"
CGCCCA,binding signal,[2],"1.06 fold enrichment (6-mer frequency, TF over GST control)"
GGGGCT,binding signal,[2],"1.01 fold enrichment (6-mer frequency, TF over GST control)"
same,binding signal,[5],"1.11 fold enrichment (6-mer frequency, TF over GST control)"
GCGAAA,binding signal,[1],"1.02 fold enrichment (6-mer frequency, TF over GST control)"
same,binding signal,[4],"1.26 fold enrichment (6-mer frequency, TF over GST control)"
CGCGCG,binding signal,[2],"1.14 fold enrichment (6-mer frequency, TF over GST control)"
same,binding signal,[3],"1.05 fold enrichment (6-mer frequency, TF over GST control)"
ACTGGT,binding signal,[1],"1.1 fold enrichment (6-mer frequency, TF over GST control)"
same,binding signal,[2],"1.07 fold enrichment (6-mer frequency, TF over GST control)"
same,binding signal,[3],"1.08 fold enrichment (6-mer frequency, TF over GST control)"
same,binding signal,[6],"1.03 fold enrichment (6-mer frequency, TF over GST control)"
GTACGA,binding signal,[1],"1.05 fold enrichment (6-mer frequency, TF over GST control)"
same,binding signal,[2],"1.02 fold enrichment (6-mer frequency, TF over GST control)"
same,binding signal,[3],"1.07 fold enrichment (6-mer frequency, TF over GST control)"
same,binding signal,[6],"1.03 fold enrichment (6-mer frequency, TF over GST control)"
AGTAAA,binding signal,[1],"1.22 fold enrichment (6-mer frequency, TF over GST control)"
same,binding signal,[4],"1.09 fold enrichment (6-mer frequency, TF over GST control)"
same,binding signal,[6],"1.06 fold enrichment (6-mer frequency, TF over GST control)"
TGTTGT,binding signal,[1],"1.1 fold enrichment (6-mer frequency, TF over GST control)"
same,binding signal,[2],"1.23 fold enrichment (6-mer frequency, TF over GST control)"
same,binding signal,[6],"1.05 fold enrichment (6-mer frequency, TF over GST control)"
TGGGTG,binding signal,[1],"1 fold enrichment (6-mer frequency, TF over GST control)"
same,binding signal,[2],"1.03 fold enrichment (6-mer frequency, TF over GST control)"
same,binding signal,[6],"1.04 fold enrichment (6-mer frequency, TF over GST control)"
TGGAAC,binding signal,[4],"1.86 fold enrichment (6-mer frequency, TF over GST control)"
GTACTG,binding signal,[1],"1.04 fold enrichment (6-mer frequency, TF over GST control)"
same,binding signal,[2],"1.04 fold enrichment (6-mer frequency, TF over GST control)"
AGCTCG,binding signal,[4],"1.02 fold enrichment (6-mer frequency, TF over GST control)"
same,binding signal,[3],"1 fold enrichment (6-mer frequency, TF over GST control)"
AGCACA,binding signal,[1],"1.06 fold enrichment (6-mer frequency, TF over GST control)"
same,binding signal,[2],"1.02 fold enrichment (6-mer frequency, TF over GST control)"
same,binding signal,[3],"1.12 fold enrichment (6-mer frequency, TF over GST control)"
same,binding signal,[6],"1.05 fold enrichment (6-mer frequency, TF over GST control)"
AGTCCC,binding signal,[1],"1.26 fold enrichment (6-mer frequency, TF over GST control)"
same,binding signal,[2],"1.06 fold enrichment (6-mer frequency, TF over GST control)"
same,binding signal,[6],"1.06 fold enrichment (6-mer frequency, TF over GST control)"
GCAGCT,binding signal,[1],"1 fold enrichment (6-mer frequency, TF over GST control)"
same,binding signal,[2],"1.14 fold enrichment (6-mer frequency, TF over GST control)"
same,binding signal,[3],"1.06 fold enrichment (6-mer frequency, TF over GST control)"
same,binding signal,[5],"1 fold enrichment (6-mer frequency, TF over GST control)"
TCGAAC,binding signal,[4],"2 fold enrichment (6-mer frequency, TF over GST control)"
same,binding signal,[3],"1.03 fold enrichment (6-mer frequency, TF over GST control)"
same,binding signal,[5],"1.07 fold enrichment (6-mer frequency, TF over GST control)"
same,binding signal,[6],"1.04 fold enrichment (6-mer frequency, TF over GST control)"
AGCCAC,binding signal,[1],"1.03 fold enrichment (6-mer frequency, TF over GST control)"
same,binding signal,[2],"1.03 fold enrichment (6-mer frequency, TF over GST control)"
same,binding signal,[3],"1.07 fold enrichment (6-mer frequency, TF over GST control)"
CAAACA,binding signal,[1],"1.14 fold enrichment (6-mer frequency, TF over GST control)"
same,binding signal,[2],"1.14 fold enrichment (6-mer frequency, TF over GST control)"
same,binding signal,[3],"1.13 fold enrichment (6-mer frequency, TF over GST control)"
same,binding signal,[6],"1.11 fold enrichment (6-mer frequency, TF over GST control)"
CGACGG,binding signal,[2],"1.15 fold enrichment (6-mer frequency, TF over GST control)"
GACCGG,binding signal,[6],"1.08 fold enrichment (6-mer frequency, TF over GST control)"
TAGGCC,binding signal,[5],"1.21 fold enrichment (6-mer frequency, TF over GST control)"
GCCGGA,binding signal,[6],"1.05 fold enrichment (6-mer frequency, TF over GST control)"
